# Results taken from PubChem BioAssay (NCI).
# Compounds without any hit were thinned out: in the full panel of roughly 79,000, 15% have a hit. Values without a mark were called inactive. Active and inactive are the calls of the source. No stated cut-off is given here; in the data, active means growth inhibition above about 70%; inactive means the rest.
# Test: NCI Yeast Anticancer Drug Screen. Data for the sgs1 mgt1 strain (AID 161);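 further: 0% = growth of cultures given vehicle only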
# Conditions: S. cerevisiae sgs1 mgt1 strain, at 50.0 µM, hits give high values
# How it was run: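 Inhibition of yeast growth, normalised to vehicle-treated controls, is reported for a strain bearing genetic alterations in DNA damage repair.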
row,Compound,growth inhibition
1,CCCNC(=O)OCc1ccc(NCCN(CC)CC)c2c(=O)c3ccccc3sc12,-8.85%
2,COc1cc(C(c2cc3c(cc2O)OCO3)N2CCCCC2)cc(OC)c1OC (stereo not given),21.8%
3,Cc1cc2c(cc1Cl)Sc1nnc(C)n1S2(=O)=O,62.2%
4,O=C(Oc1cccc2cccnc12)c1ccccc1,93.6% (active)
5,CCCCCCN(CCCCCC)CCC(=O)c1ccc2cc(Br)c3ccccc3c2c1,97.9% (active)
6,Cc1c2cc(Cl)ccc2cc2c1ccc1ccccc12,99.2% (active)
7,O=C1OC(CCCl)(c2ccccc2)CC1CN1CCOCC1 (stereo not given),59%
8,CCOC(=N)CCCSSc1ccc(N=[N+]=[N-])cc1,99% (active)
9,Cc1[nH]c2ccccc2c1/C=C1\C(=O)C2CCC1C2 (stereo not given),71.3% (active)
10,O=C(O)c1ccc2c3c(ncnc13)-c1ccccc1C2=O,61%
11,CCNCCNc1cc(O)c2c(c1O)C(=O)c1ccccc1C2=O,83.5% (active)
12,Nc1nc(N)c2nc(CNc3ccc(C(=O)NC(CCC(=O)O)C(=O)O)cc3)cnc2n1 (stereo not given),34.5%
13,COc1ccccc1OC(=O)Oc1ccccc1OC,9.45%
14,NNC(=O)c1c(SCc2ccccc2)nc2c3ccccc3ccn12,52.6%
15,N#CC1Oc2ccccc2N1C(=O)c1ccccc1 (stereo not given),36%
16,O=C1C2=Cc3ccccc3CCN2c2ccccc21,89.8% (active)
17,Cc1cc([N+](=O)[O-])cc(Cl)c1O,88% (active)
18,Cc1c(Cl)cccc1N=NC(=O)NNc1cccc(Cl)c1C,74.5% (active)
19,CCC[CH2][Sn]1([CH2]CCC)[O]C(=O)CN=Cc2c(ccc3ccccc23)[O]1,92.9% (active)
20,Oc1ccc(/C=N/NC(=S)Nc2ccccc2)nc1,82.8% (active)

row,Compound,growth inhibition
1,CN(C)COC(=S)SCN(C)C,60.2%
2,Cc1cc2cc3c(c(C(=O)O)c2o1)C(=O)c1ccc2ccccc2c1C3,99.5% (active)
3,O=C1CC(=S)NC(=S)N1,-15%
4,O=[N+]([O-])c1cc(I)c(O)c(/C=N/NS(=O)(=O)c2ccc(Cl)cc2)c1,77.7% (active)
5,CCC1CCC(CC)C1=O (stereo not given),51.6%
6,Cc1cc(O)c2c(c1)C(=O)c1c(c(O)cc(O)c1-c1c(O)cc(O)c3c1C(=O)c1cc(C)cc(O)c1C3=O)C2=O,69.8%
7,CCC(=O)Sc1ccccc1C(=O)Nc1ccc(Cl)cc1,52.4%
8,COc1cccc(CC2N(S(=O)(=O)c3ccc(C)cc3)CCC23C(=O)Nc2ccccc23)c1OC (stereo not given),82.2% (active)
9,Cc1occc1C(=S)Nc1ccc(Cl)c(C(=O)OCC(C)C)c1,58.8%
10,CCOC(=O)c1ccc([N+](=O)[O-])o1,66.1%
11,Nc1ccc(S(=O)(=O)O)c2cccc(S(=O)(=O)O)c12,31.5%
12,Cn1c2ccccc2c2nnc(N/N=C/c3ccccn3)nc21,96.9% (active)
13,C#CC(NCCC(C)CC(C)(C)C)C(C)C (stereo not given),87.7% (active)
14,C/C(=N/Nc1ccccc1)C(=O)O,97.7% (active)
15,CCCCCCCCCCCCCCOC(=O)C(N)Cc1ccc(O)cc1 (stereo not given),97.9% (active)
16,O=C(Nc1ccc(S(=O)(=O)NC2CCCCC2)cc1)OCc1ccccc1,73% (active)
17,NC1CCCCC1N.O=S(=O)([O-])CCCN1CCN(CCO)CC1.O=S(=O)([O-])CCCN1CCN(CCO)CC1.[Pt+4],23.1%
18,CCCCCCCNc1ccc2c(cc1=O)C(NC(C)=O)CCc1cc(OC)c(OC)c(OC)c1-2 (stereo not given),98.8% (active)
19,Cc1ccc(NC(=O)c2cc3ccccc3c(N=Nc3cc(S(=O)(=O)O)ccc3O)c2O)c(C)c1,78.7% (active)
20,O=C(O)/C(Cl)=C(\Cl)C(=O)Nc1cccc(C(F)(F)F)c1,99.7% (active)
